Experimental data: PubChem BioAssay AID720619 (Broad Institute, 2013)
Results filed as inconclusive are left out. Active and inactive are the calls of the source.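 The calls were made as follows: active = toxic at all three exposure times, half-maximal drop reached within twice the top dose; inconclusive = exposure times disagree, or curves are weak, flat or poorly fitted; inactive = inactive at every exposure time.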

Test: viability loss in HT-29 adenocarcinoma cells – cell-based, Alamar Blue fluorescence, several timepoints, dry powder, mechanism study for HRAS target identification, late-stage follow-up (AID 720619)
Conditions: HT-29 viability
[1] = 48 h, at 35 µM (top of the series)

SMILES	activity, lower = more toxic [1]	activity, lower = more toxic (8 h treatment, at 35 µM)
Cc1onc(C(=O)N2CCN(C(c3ccncc3)c3ccncc3)CC2)c1[N+](=O)[O-]	7.85% (inactive)	-3.11%
CCC(=O)N(c1ccc(OC)c(Cl)c1)C(C(=O)NCCc1ccccc1)c1cccs1 (centres undefined)	32.2% (inactive)	5.18%
